Screen size: about 37,000 compounds; about 2,800 (7.6%) were called active. About 1% were inconclusive and are not listed. This is one part of a sample in which actives are shown more often than they occur. Unmarked numbers belong to inactive results. Cut-off read from the data, not from the text of the source: active = inhibition above about 80%; inconclusive = no clear call, values can overlap the other calls; inactive = below that.
Assay: NOMO-1 AML cell viability reduction, primary screen, STK33 inhibitor project, CellTiter-Glo luminescence (AID 2330)
Details: NOMO-1 AML viability, 72 h, hits give high values, concentration not given here

SMILES	inhibition
C=CCNc1nc(C)nc(OC)n1	-5.74%
C[C@@H]1CN([C@H](C)CO)C(=O)c2cccc(NC(=O)Nc3cccc4ccccc34)c2O[C@@H]1CN(C)Cc1ccccc1	47.5%
C[C@H](CO)N1C[C@H](C)[C@H](CN(C)C)Oc2c(NS(=O)(=O)c3ccc(Cl)cc3)cccc2C1=O	17.7%
O=c1cc(CSc2nnnn2-c2ccccc2)[nH]c(=S)[nH]1	33.9%
C[C@@H]1CN([C@@H](C)CO)C(=O)c2cc(NC(=O)Cc3ccccc3)ccc2O[C@@H]1CN(C)CC1CCCCC1	17.8%
Cc1cc2c(=O)n(C)c(SCC(=O)c3cc4ccccc4o3)nc2s1	-4.22%
C[C@@H]1CN([C@H](C)CO)C(=O)c2cccc(NS(=O)(=O)c3ccc(F)cc3)c2O[C@@H]1CN(C)C(=O)Nc1ccc(C(F)(F)F)cc1	101% (active)
O=C(c1ccccc1)c1cnn(-c2ccc(Cl)cc2)n1	18.2%
COc1ccc(C(=O)CCC(=O)Nc2cccnc2)c(OC)c1	1.52%
CC(C)NC(=O)Nc1cccc2c1O[C@@H](CN(C)S(=O)(=O)c1ccc(F)cc1)[C@@H](C)CN([C@H](C)CO)C2=O	-7.11%
C[C@@H]1CN([C@H](C)CO)C(=O)c2cc(NC(=O)CCCCCC(=O)Nc3ccccc3N)ccc2O[C@@H]1CN(C)S(=O)(=O)c1ccc(Cl)cc1	53.5%
O=C(NCCN1CCCCC1)Nc1cccc(Cl)c1	6.03%
CC(=O)Oc1ccc(N(C(C)=O)S(=O)(=O)c2ccc(Cl)cc2)cc1	42.4%
Cc1cc(C(=O)Nc2cccc3c2O[C@@H](CN(C)Cc2ccc4c(c2)OCO4)[C@@H](C)CN([C@@H](C)CO)C3=O)n(C)n1	9.25%
COc1ccc(S(=O)(=O)N(C)C[C@@H]2Oc3ccc(NC(=O)Cc4cn(C)c5ccccc45)cc3C(=O)N([C@H](C)CO)C[C@H]2C)cc1	3.23%
COc1ccc(NC(=O)N(C)C[C@@H]2Oc3c(NS(=O)(=O)c4ccc(OC)cc4)cccc3C(=O)N([C@H](C)CO)C[C@@H]2C)cc1	14.6%
Cc1ccc(S(=O)(=O)Nc2ccc3c(c2)C(=O)N([C@H](C)CO)C[C@H](C)[C@H](CN(C)Cc2ccc(C(=O)Nc4ccccc4N)cc2)OCCCC[C@@H](C)O3)cc1	127% (active)
C[C@@H]1CN([C@@H](C)CO)C(=O)Cc2cc(NC(=O)C3CCCCC3)ccc2O[C@@H]1CN(C)Cc1ccncc1	15.8%
CC(C)NC(=O)Nc1cccc2c1O[C@H](CN(C)CC1CCCCC1)[C@H](C)CN([C@H](C)CO)C2=O	7.14%

From PubChem BioAssay AID2330 (Broad Institute, 2010)
